Rows were chosen to be rich in hits. Some 5.2% of all compounds tested hit in one or more screens of this group.
Sfp PPTase inh: qHTS Assay for Inhibitors of Bacillus subtilis Sfp phosphopantetheinyl transferase (PPTase). Biochemical Sfp PPTase activity, qHTS. Potency, µM, for the others: largest response in the series, negative = inhibition, most hits filed as inhibitors. 3.5% of 310,000 active. AID 1490, 2009;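 note: the enzyme is Sfp with the accession as filed and its product quenches rhodamine fluorescence; potency is the fitted concentration of half-maximal effect; 0% = enzyme reaction without inhibitor and -100% = no enzyme wells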
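After 15 min at room temperature with compound, 15 nM Sfp received 5 uM rhodamine-CoA plus 12.5 uM BHQ-2-ybbR (50 mM Hepes pH 7.6, 10 mM MgCl2). Rate came from the fluorescence difference over 30 min, ex 525/em 598 nm.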
Tau fibril ThT: qHTS for Inhibitors of Tau Fibril Formation, Thioflavin T Binding. recombinant tau K18 P301L, heparin-induced fibrillization, ThT fluorescence. Microtubule-associated protein tau (Homo sapiens), P10636. 2.1% of 270,000 active. AID 1460, 2008. Potency, µM (highest dose often 57.4 µM), for the others: top-dose activity, negative = inhibition, hits mostly inhibitors; note: potency is the fitted concentration of half-maximal effect; nearly all actives have a fitted effect of over 55% in size
Target sequence (P10636 561-689 P618L limits assumed): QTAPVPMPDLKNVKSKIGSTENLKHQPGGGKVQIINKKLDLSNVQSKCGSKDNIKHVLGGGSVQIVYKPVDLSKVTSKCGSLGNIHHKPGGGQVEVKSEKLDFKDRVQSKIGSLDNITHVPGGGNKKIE
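K18 P301L tau (15 uM + 0.24 uM Alexa 594-tagged), heparin 20 uM, NaOAc pH 7, 6 h 37 C; ThT 30 uM, 1 h RT, ex 450/em 510 nm.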
Tau fluor counter: Counterscreen qHTS for Inhibitors of Tau Fibril Formation, Fluorescence Polarization | Potency, µM (top dose mostly 57.7 µM), for inactives: at the highest dose activity change, negative = decrease | 0.93% of 280,000 active | tau K18 P301L Alexa594 fluorescence, heparin fibrillization; note: potency is the fitted concentration of half-maximal effect; nearly all actives have a fitted effect of over 55% in size
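Human tau K18 P301L (15 uM unlabeled, 0.24 uM Alexa 594-labeled) in 100 mM sodium acetate pH 7 with 20 uM heparin, 6 hr at 37 C. ThT 30 uM added, 1 hr ambient; Alexa 594 FP and total fluorescence read at 555/632 nm.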
Coupling enz: qHTS Assay for Inhibitors of Fructose-1,6-bisphosphate Aldolase from Giardia Lamblia: Coupling assay counterscreen; AID 2472, 2010; coupling enzyme system counterscreen, AmpLite Red fluorescence; activity change, negative = inhibition, % at 58.2 µM, hits read low; 0.67% of 290,000 active; in the data active = activity change below about -30%
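First, compound is pin-transferred into glyceraldehyde-3-phosphate coupling-enzyme reagent at 57.5 uM final and held 10 min at RT. Next, substrate, coupling system and AmpLite Red are added. After 20 min RT, fluorescence (525/598 nm) is read.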
Tau fibril FP: qHTS for Inhibitors of Tau Fibril Formation, Fluorescence Polarization | K18 P301L tau heparin fibrillization, Alexa594 FP, 6 h | Microtubule-associated protein tau (Homo sapiens), P10636 | Potency, µM (highest dose often 57.7 µM), inactives show at the highest dose activity, negative = inhibition, actives largely listed as inhibitors | 0.39% of 280,000 active | AID 1468, 2008; note: potency is the fitted concentration of half-maximal effect; nearly all actives have a fitted effect of over 55% in size
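Compound effects on tau fibrillization are measured by Alexa 594 fluorescence polarization (ex 555, em 632 nm). K18 P301L tau is used at 15 uM with 0.24 uM labeled tracer, and 20 uM heparin induces aggregation over 6 hr at 37 C.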
* marks the source's active call; other numbers are inactive results; ? = inconclusive; · = not tested or not shown; ! = not active in a repeat; [ ] = another dose, or the depositor's remark. Unless noted, calls come from the whole dose curve; as a rule, active = well fitted curve in the direction sought with a large enough effect; inconclusive = small, poorly fitted or top-dose-only effect, or another doubt; inactive = no such curve, though single readings can be large; an effect the other way counts as inactive or inconclusive. Unless noted, % is set by controls: 0 for no effect and ±100 for the full control effect.

SMILES	Sfp PPTase inh	Tau fibril ThT	Tau fluor counter	Coupling enz	Tau fibril FP
O=C(O)/C=C\C(=O)Nc1ccc(N2CCN(c3ccc(F)cc3)CC2)cc1	?	5.6µM*	?	-8	-16%
CCn1c(=O)c2cc(C(=O)NC3CCC(C)CC3)sc2c2ccccc21 (stereo not drawn)	·	-7%	-6%	·	-12%
COC(=O)CCC(=O)OC1(C)C(=O)C=C2C=C(C3CC3)OC=C2C1=O (stereo not drawn)	-13%	?	-13%	1	-2%
NC(=O)CSCc1nc2ccccc2s1	56µM*	-13%	-9%	-1	0%
CN(CC(=O)NCc1ccccc1)S(=O)(=O)c1ccc2[nH]c3c(c2c1)CCCC3	·	-5%	?	·	?
Cc1c(C)n(Cc2ccccc2)c2ccc(C(=O)NCC(C)c3ccccc3)cc12 (stereo not drawn)	·	-6%	-7%	·	14%
Cc1ccc(S(=O)(=O)NCCNC(=O)c2nonc2N)cc1	9%	-1%	2%	0	-3%
COC(=O)CCC(=O)OC1(C)C(=O)C2=CN(C3CCCC3)C(c3ccc(OC)cc3)=CC2=C(Br)C1=O (stereo not drawn)	?	16µM*	-14%[11.6 µM]	-41*	?
C[C@H](N)CCCP(=O)(O)O	?	2%	-1%	·	-3%
Cc1cccc(N(C)C(=O)C2CCC(CNS(=O)(=O)c3cccc4nsnc34)CC2)c1 (stereo not drawn)	·	-10%	-7%	·	7%
Nc1c(C(=O)Nc2ccccc2)sc2nc(-c3ccco3)ccc12	7.9µM*	?	?	-5	13%
Cc1cc(C)cc(Nc2cc(C(=O)NCCCN(Cc3ccccc3)C(C)C)c3ccccc3n2)c1	·	-16%	2.8µM*[quencher]	·	?
Cc1[nH]c2ccccc2c1SCCNC(=O)c1ccc(S(=O)(=O)N2CCCC2)cc1	5%	-15%	16µM*[quencher]	-2	6%
COc1ccc(N2C(=O)C(Cl)=C(Nc3ccccc3O)C2=O)cc1	45µM*	10µM*	?	-1	?
COc1ccc(OC)c(C2Nc3c(Cl)ccc(C(=O)O)c3C3C=CCC32)c1 (stereo not drawn)	22µM*	?	-7%	26	-12%
C=CCc1cc(OC)ccc1OCCN(C)Cc1ccccc1	50µM*	-1%	-6%	0	5%
CC(=O)Nc1ccc(N2C(C(C)=O)=NN(c3ccc(Cl)cc3)C2c2sccc2C)cc1 (stereo not drawn)	20%	?	28µM*[quencher]	0	-15%
COc1ccc(N2C(=O)[C@@H]3[C@H](C2=O)[C@H](C(=O)c2ccc(OC(C)=O)cc2)N2N=CC=C[C@@H]32)cc1	-23%	?	-16%	-14	-5%
Cc1[nH]n(-c2ccccc2)c(=S)c1C=Nc1cccc([N+](=O)[O-])c1	-92%	22µM*	-23%	-5	?
CC1(C)CC(=O)C2=C(C1)OC1=C(C(=O)CC(C)(C)C1)C2c1ccc(O)cc1O	7.9µM*	?	2%	3	11%
O=[N+]([O-])c1ccc(Sc2ncccn2)c([N+](=O)[O-])c1	-16%	13µM*	6.3µM*[quencher]	0	?
COc1ccccc1N1CCN(S(=O)(=O)c2ccc(-c3ccno3)cc2OC)CC1	·	5%	-24%	·	17%
COc1ccc(-c2cc3c(=O)n(CC(=O)Nc4cc(C)ccc4C)ccn3n2)cc1	·	-9%	-4%	·	-9%
O=C(COc1ccccc1Cl)N1CCN(c2ccc([N+](=O)[O-])c(N3CCOCC3)c2)CC1	-11%	13µM*	?	1	-6%
COc1ccc(N(Cc2cccs2)C(=O)Nc2ccccc2)cc1	·	-4%	-15%	·	10%
SMILES	Sfp PPTase inh	Tau fibril ThT	Tau fluor counter	Coupling enz	Tau fibril FP
COc1ccc(NC(=O)c2ccccc2NS(=O)(=O)c2ccc(C)cc2)c([N+](=O)[O-])c1	10%	?	?	6	8%
Cc1ccc(-c2nn(-c3cccc(F)c3)cc2CN2CCN(c3ccccn3)CC2)o1	40µM*	?	-26%	-3	-6%
CCCOc1ccc(C(=O)N/N=C/c2c[nH]c3ccc(Br)cc23)cc1	8%	·	·	-1	·
COc1ccc(C(=O)Nc2cc(OC)c(NC(=O)c3ccco3)cc2OC)cc1	?	?	?	-35*	5%
CCc1ccc(/C([O-])=C(/C(=S)NCCN2CCOCC2)[n+]2ccccc2)cc1	45µM*	?	-10%	-3	-14%
CCOC(=O)C1=C(CN2CCN(c3ccccc3F)CC2)NC(=O)NC1c1ccc(OC)cc1 (stereo not drawn)	·	-18%	-16%	·	2%
FC(F)(F)c1ccc(Cl)c(N/N=C/c2ccc(N3CCOCC3)s2)c1	-6%	?	13µM*[quencher]	-4	11%
C=C(C)COc1ccc(-c2[nH]ncc2-c2ccc(OC)cc2)c(O)c1	1%	-15%	11µM*[quencher]	-3	?
CC(C)Oc1ccc(C(=O)N/N=C/c2ccc(-c3ccc(S(=O)(=O)Nc4ncccn4)cc3)o2)cc1	79µM*	?	-19%	8	-8%
CCC(=O)Nc1nnc(S(=O)(=O)N2CCc3ccccc32)s1	6%	18µM*	-30%	3	-9%
COc1cc(CNc2ccc(N3CCCC3)cc2)ccc1OCc1ccccc1	?	5µM*	?	-20	?
N#CCCn1c(=O)c(-c2ccc(Cl)cc2)nc2cnc(N3CCOCC3)nc21	20%	·	·	3	·
Cc1ccc(Nc2cc(-c3ccccc3)nc(C)n2)cc1	·	-6%	?	·	3%
COc1ccc(-n2c(=O)cnc3cnc(N(C)C)nc32)cc1	16%	·	·	0	·
CC(NC(=O)/C(C#N)=C/c1ccc(Cl)c([N+](=O)[O-])c1)c1ccccc1 (stereo not drawn)	25µM*	6%	4%	-11	9%
c1ccc(CNc2cc(-c3ccoc3)ncn2)cc1	32µM*	·	·	-3	·
O=C(NN1C(=O)C2C(C1=O)C1C=CC2C12CC2)c1cccnc1 (stereo not drawn)	14%	-1%	-2%	3	-7%
Cc1cccc(NC(=O)CSc2ccc(-c3sc(-c4ccccc4)nc3C)nn2)c1C	·	?	?	·	-17%

Assay outcomes from PubChem.
